Source: PMC13494018
A number with no mark means an inactive call. How the calls were made is not given here.

Biological target: VTCN1, Q7Z7D3
Sequence (Q7Z7D3 whole entry): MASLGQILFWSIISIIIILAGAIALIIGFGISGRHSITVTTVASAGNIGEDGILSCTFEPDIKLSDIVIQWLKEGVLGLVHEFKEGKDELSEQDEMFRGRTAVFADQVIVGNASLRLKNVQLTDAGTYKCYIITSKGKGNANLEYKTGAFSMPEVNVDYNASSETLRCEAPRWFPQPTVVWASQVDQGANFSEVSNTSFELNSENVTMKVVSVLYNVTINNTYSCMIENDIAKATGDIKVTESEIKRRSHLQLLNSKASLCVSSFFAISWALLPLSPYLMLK

Binder | binding in a display sort
design_604_3e0b3014-b333-46f1-8adc-d7f0bf8048fa_1261_dldesign_0_cycle1_af2pred (protein) EAEKAAKKAEEVGKKAVKEVKKAVEEGLPKEELSKVVHEEIQKITEASTEAARIAEEKAGKEAGEKVLKAGEEARKKLIAIAKE | not found
design_604_3e0b3014-b333-46f1-8adc-d7f0bf8048fa_2138_dldesign_0_cycle1_af2pred (protein) GEELIKRAEEVIERAEKVRKEDPSLAKEANEAISTAEQAKQAAENAVKAAADPEKAKEFKEAAEKYLEKAEKRVEELEKKVKE | not found
design_604_3e0b3014-b333-46f1-8adc-d7f0bf8048fa_1344_dldesign_0_cycle1_af2pred (protein) KEKQKELLLESAVEEAEKAAKLLKDPELGKRLLTAVKAAKEDVSKAPEAAAVAREVGAKEPEASLEASAAAASLLSAYRIAKS | not found
design_604_3e0b3014-b333-46f1-8adc-d7f0bf8048fa_1395_dldesign_0_cycle1_af2pred (protein) AEKEELIAKAKEIAAKSAEVAKEAKKLGKDAAEAETTAKEAQKTAEEAIKKAEAGEIDVETLKKLVSKAAGLYYEAKSYLEVVKKKKE | not found
design_604_3e0b3014-b333-46f1-8adc-d7f0bf8048fa_1604_dldesign_0_cycle1_af2pred (protein) MKDAEKLDEINKLSAEAGKLLKEAAKKDPSRKAELEAAAKEAAKKFDEAYDLFEKDPDAGLALAKEAYKEVKKLVEA | not found
design_604_3e0b3014-b333-46f1-8adc-d7f0bf8048fa_1498_dldesign_0_cycle1_af2pred (protein) SEKEKEEEERKKLAEEERAAAKAALAAAKAAAQKGDVAAAIAAAQEARIHASAYAQYLKTEEAKKERDAIVAAAKAAVAAAKAA | not found
design_604_3e0b3014-b333-46f1-8adc-d7f0bf8048fa_1413_dldesign_0_cycle1_af2pred (protein) EEEKEKRAEEKRKEIEELAKLAAENKEKGEKAVEKAKELVEKADEEEAPALAKALSRLVAAAYAVDEEVADKAFEAYALAWKKAQ | not found
design_604_3e0b3014-b333-46f1-8adc-d7f0bf8048fa_1397_dldesign_0_cycle1_af2pred (protein) SENELTEEAVSLAARVSKRANELGKKTGSEELLKLSEEAKELRDKIVDDPSTAEEALKKVKELEKRIEELTAA | not found
design_604_3e0b3014-b333-46f1-8adc-d7f0bf8048fa_1332_dldesign_0_cycle1_af2pred (protein) EEVKEYLAKLSAEAYELLAEAEVLYKKTGSEKAKEAKELAKEALKELKEAGKLLEEDPEKAKEKAKIGEEKLKKAKEILEEIYKE | not found
design_604_3e0b3014-b333-46f1-8adc-d7f0bf8048fa_2472_dldesign_0_cycle1_af2pred (protein) EEEKKLTDEAIKEAKKLFAKAGAEEDAKEVAEKARKEGVSAGLSKALSLAEYYKAEGNEKKAEAAEKAAEALADALIKIRKAKRE | not found
design_604_3e0b3014-b333-46f1-8adc-d7f0bf8048fa_1215_dldesign_0_cycle1_af2pred (protein) SRVEELGKRLANKGKKYSLDDAADFGAEMAIMAGLTEEEAEAAFKYAAEIDPSFAEAMKKGLALYKELTA | not found
design_604_3e0b3014-b333-46f1-8adc-d7f0bf8048fa_2376_dldesign_0_cycle1_af2pred (protein) EEFEKAKKELKEAAEEAKKIDPEVGKEAKKIAEKATKVADSIIEKVGERAKPIATDILKNAKEKIKKLTEKRKKEKEA | not found
design_604_3e0b3014-b333-46f1-8adc-d7f0bf8048fa_1994_dldesign_0_cycle1_af2pred (protein) DNKKTVEALSKVNRLGKEAGEAPKEETMKLVEEGVKYAKEEAKKLKDPDYKKYLIDRGKELEENAKKYLA | not found
design_604_3e0b3014-b333-46f1-8adc-d7f0bf8048fa_2199_dldesign_0_cycle1_af2pred (protein) DAAVKAEASKVAAEAYEVIAEIEKLDPEKGKELRKKLKEARKKAKEDPKAGLAALKEVLEESKKELEKLKKEEKEKE | not found
design_604_3e0b3014-b333-46f1-8adc-d7f0bf8048fa_1534_dldesign_0_cycle1_af2pred (protein) KTEAIQKFADTLSEIIKLAAEAGKKSGKTAEYQALIEGALSGDFETAVKNAKEAAKLAKKDDPELGKKIEEAAKKLAEYAKKVLES | not found
design_604_3e0b3014-b333-46f1-8adc-d7f0bf8048fa_1927_dldesign_0_cycle1_af2pred (protein) LVEEAKKIAEEKAEEMKKAMEKAEKEGKEAMKKAKEKFKKLRAELKKLYEEYKKKDPEAAKKLAEGAHKMYEYMNEAEHKL | not found
design_605_6ebdab39-eaab-4492-afcb-164e20c3b25e_2_dldesign_0_cycle1_af2pred (protein) SAVKEEAKKIIDEALDAGFEDPEKGRALAEEAYKLLASVPELAALGEEALKKVNAIIDRFEEATKKAEESRK | not found
design_604_3e0b3014-b333-46f1-8adc-d7f0bf8048fa_1712_dldesign_0_cycle1_af2pred (protein) SEEGQKVLEKIEELRKEAEKFAKENKENGPKFARELAKKMRELAEKAKKEYGWNQEILNKASKVVHEARQLANEAEVEAKK | not found
design_604_3e0b3014-b333-46f1-8adc-d7f0bf8048fa_1949_dldesign_0_cycle1_af2pred (protein) AEKYKKKMAEAAHLYADLAMEGKPEEGEKEADAIIEKALKEGKAAGDGEAAEAAAKEARATMEYLKKTMEEADKRNK | not found

Binder | binding in a display sort
design_604_3e0b3014-b333-46f1-8adc-d7f0bf8048fa_2312_dldesign_0_cycle1_af2pred (protein) MEEVEKLKKEAEKAAKEAEKAVERIKDPKTAKEALKEASKELAKLYELAAELEHLPEGKEAGKEVREKAKKLREEAKKAWAAQLAA | not found
design_605_6ebdab39-eaab-4492-afcb-164e20c3b25e_16_dldesign_0_cycle1_af2pred (protein) AAAAHAKAVAEAKEEMKETIKEEAKKAKEKNEEAGKESLEFGKELLEFFEKSMEKVKDPKEAKKGGERGKKIIKKNAEAITKAIT | not found
design_604_3e0b3014-b333-46f1-8adc-d7f0bf8048fa_1973_dldesign_0_cycle1_af2pred (protein) MAEKEAKAKKLMAEGYSKVYEAAALARVDPEEGKKEWEEVVEKYTKELEKLDPEKGKELKEKAEKLLEKAL | not found
design_604_3e0b3014-b333-46f1-8adc-d7f0bf8048fa_2314_dldesign_0_cycle1_af2pred (protein) EKEKRKEAIEKAEKVSTRIAKDIDTPEAKKIEELTKEAAEKALENVDNPEEVVKIMKEAAEEAAKDPEMEAVALVWKNAADFIK | not found
design_604_3e0b3014-b333-46f1-8adc-d7f0bf8048fa_1827_dldesign_0_cycle1_af2pred (protein) MTHEEINAASYALRALTRAARDVPEAAAEFEAQIDFLMSGSIEEGVEKVIALAEKYRDRLSPEALALFEKAKEYLEKAK | not found
design_605_6ebdab39-eaab-4492-afcb-164e20c3b25e_50_dldesign_0_cycle1_af2pred (protein) DEKIEELREAILESAKSGGETVEEVAKLAKELGLTSAEVMLAALEAAEELPEKRELAREIGRRIAAAVLA | not found
design_604_3e0b3014-b333-46f1-8adc-d7f0bf8048fa_1429_dldesign_0_cycle1_af2pred (protein) DKQVISNKAKAQAERAKQAAKNILKTGDASLAPKVKEIAKKAEKAAKEAEKAGDKESAKEAKKAAKEAKKAAKKVEE | not found
design_604_3e0b3014-b333-46f1-8adc-d7f0bf8048fa_2008_dldesign_0_cycle1_af2pred (protein) SSLEEAKKAKELAEELKKKVKELAKEAKADPSKAAEAAKVAKAIGEEAKELGKKYPEAAKYADAVAEYALHAAEQLEKLA | not found
design_604_3e0b3014-b333-46f1-8adc-d7f0bf8048fa_1221_dldesign_0_cycle1_af2pred (protein) AEMEERKAKGLEQAERLAERAKEAGKLNPEKAAELLGKAEAMLAKVRAMDNEAQWAEAAKEAAKLRELIAEAETEARRKKEEE | not found
design_604_3e0b3014-b333-46f1-8adc-d7f0bf8048fa_1387_dldesign_0_cycle1_af2pred (protein) ELDALVRAAIGEAVVFVLGPAAAPAAERIAAATPEEAKALLEEIAATQTPYQAAELLHTARAFAAYAETKYS | not found
design_604_3e0b3014-b333-46f1-8adc-d7f0bf8048fa_2206_dldesign_0_cycle1_af2pred (protein) NELEKLKEEIKKEGEKKLKEVEEKYKEAKKLLKEDKEKGLKLLAETAGKAYEYAAEFEVLSKKVPEAAEYAKKLRAKAKEIRKLAEEA | not found
design_604_3e0b3014-b333-46f1-8adc-d7f0bf8048fa_1479_dldesign_0_cycle1_af2pred (protein) MEEEVKKAKEKIEKLEKAALKTIDILEESAKLGDDISGIKTAAKAAEKEFGKLAKEYPGAAAYAKEAEKKVVDYANKAIKAAKAAK | not found
design_604_3e0b3014-b333-46f1-8adc-d7f0bf8048fa_1621_dldesign_0_cycle1_af2pred (protein) MEAEKRNEEYAKEVEELYKKVLDGDIEEDKEALKKAEKLLEEAEADPEMKEEVLKGLRAAVRMAKASIEAEEKR | not found
design_604_3e0b3014-b333-46f1-8adc-d7f0bf8048fa_1571_dldesign_0_cycle1_af2pred (protein) DPKQLLSDARDQITELFFEAGKEAVPYNRKVVAALKAGDLDAALAAVEEFQKEYPEVGAKAKAVMDKAIAAAKAA | not found
design_604_3e0b3014-b333-46f1-8adc-d7f0bf8048fa_2086_dldesign_0_cycle1_af2pred (protein) SAAAEKNVALASGTFKRLLEFPEEEQVATIADSIRANPAAADYFAAAAKADKENGPKLKKVLDIAAAKVAAA | not found
design_604_3e0b3014-b333-46f1-8adc-d7f0bf8048fa_2309_dldesign_0_cycle1_af2pred (protein) SHELLQQAIEELTAAEAEARRAAKIAEKKDKELAKKAKELAKKARELRKELIEKAKAGEATDEYIEEVLKKAKELEKEAKKILKEL | not found
design_604_3e0b3014-b333-46f1-8adc-d7f0bf8048fa_1248_dldesign_0_cycle1_af2pred (protein) NAYEEAKKAVDEMEKAMKALAKADPSLADEMKDKIATARKRLEAAKTDEEYKKVAEEAKKAKAAAQSILDALKKN | not found
design_604_3e0b3014-b333-46f1-8adc-d7f0bf8048fa_1627_dldesign_0_cycle1_af2pred (protein) ENLEKAKAADEKAKKFEDKAKEYEAKGKAEGKKYLYKAAAYYYAAAHAYNVAAKYYEKEGKAEEAAAAKAKAKEAEAKGNELAAK | not found
design_604_3e0b3014-b333-46f1-8adc-d7f0bf8048fa_2182_dldesign_0_cycle1_af2pred (protein) EEEEKKQKAVEKAKEAAKRLKEVYEKAPEELKPIVKDALDKVEAYAELAELNDAEIAEKAAKRAEKIAEEAIKKVE | not found
